Source: PubChem BioAssay
C8 TRAIL sens: caspase-8 TRAIL sensitization; hit rate 1% among 360,000; AID 624354; inhibition (viability loss, TRAIL sensitization), % at 10 µM; NB7+C8 cells + TRAIL, ATPlite viability luminescence;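 active means compounds causing at least 50% loss of cell viability in the single-dose screen, relative to plate controls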
HSP90 refold inh: blocks HSP90-mediated luciferase refolding in reticulocyte lysate. inhibition, % at 5.6 µM. hit rate 0.91% among 290,000. Rabbit reticulocyte lysate, luciferase refolding luminescence, 3 h. AID 1789;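 active means inhibition above the screen-wide mean plus 3 SD, computed separately per campaign, cut at about 16% in these data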;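 further: inhibitors lower the luminescence because luciferase stays unfolded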
TWEAK-Fn14 inh: inhibitors of TWEAK-Fn14 interaction signaling | TWEAK-stimulated Fn14 reporter cells, luciferase luminescence, 8 h | inhibition, % at 10 µM | hit rate 2% among 360,000 | AID 1159606; in the data active means inhibition above about 50%
PPC-1+TRAIL kill: compounds killing PPC-1 cancer cells with TRAIL present (potentiator screen, no TRAIL-free arm); PPC-1 cells + TRAIL, ATPLite viability luminescence; cell killing (% activity), % at 4 µM or 5 µM; hit rate 0.41% among 220,000;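 active means cell killing above 50% in the first pass at 4 µM, then a duplicate retest at 5 µM averaging 50% or more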
Platelet DG rel: platelet dense granule release activity; human platelet-rich plasma, SFLLRN dense granule ATP release, luminescence; inhibition, %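 (compounds screened at 7.5 µM in platelet-rich plasma)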; hit rate 0.22% among 300,000; AID 1663;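 active means mean replicate score, as percent of positive control, at or above 50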
TROY NFkB inh: TROY signaling inhibition | hit rate 0.98% among 360,000 | inhibition, % at 10 µM | Q293 LMP1-TROYcd NF-kB luciferase reporter, 4 h;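 active means compounds whose plate-normalised and pattern-corrected inhibition of the luciferase reporter signal at the single screening dose is 50% or more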
PPC-1 tox: PPC-1 cell cytotoxicity. hit rate 50% among 1,200. cytotoxicity, % at 5 µM. shares compounds with PPC-1+TRAIL kill. PPC-1 viability, ATPlite luminescence, overnight;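 active means reconfirmed compounds whose average cytotoxicity reaches 50% or more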
Each line names hits and unclear results; the compound was inactive in the other large screens (follow-up assays come after a bar, where shown). Shown are actives, neighbours in structure and some others; about 3.5% of the full set was active somewhere.

CCSc1ccc(-c2ccc(C)cc2)nn1	C8 TRAIL sens 57, PPC-1+TRAIL kill 50 | PPC-1 tox 51
CC(=O)Nc1ccc(NC(=O)Cn2cc3c(n2)CCCC3)cc1	none | PPC-1 tox inactive
COCC(C)n1c(C)cc(C(=O)COC(=O)c2ccc(N3CCCC3=O)cc2)c1C (stereo not drawn)	none | PPC-1 tox inactive
CCC(CNc1cc(OC)cc2cccnc12)NC1CCCCC1 (stereo not drawn)	HSP90 refold inh 29 | PPC-1 tox inactive
O=C1c2ccccc2-c2nnc(-c3ccccc3)cc21	C8 TRAIL sens 75, TWEAK-Fn14 inh 72, PPC-1+TRAIL kill 63 | PPC-1 tox 65
Cc1cc(C(=O)CN2C(=O)c3ccccc3S2(=O)=O)c(C)n1-c1ccccc1	C8 TRAIL sens 63, HSP90 refold inh 16, TWEAK-Fn14 inh 94 | PPC-1 tox inactive
COc1ccc2cc3cc(C(=O)Nc4ccc5c(c4)OCCO5)oc3nc2c1	none
COc1cc([N+](=O)[O-])ccc1N/C=C/C(=O)c1cccs1	C8 TRAIL sens 89, PPC-1+TRAIL kill 89 | PPC-1 tox 90
Cc1cc2nc(CN(C)C(=O)C3CCC(=O)N(C4CCCC4)C3)[nH]c2cc1C (stereo not drawn)	none (no result: HSP90 refold inh, PPC-1+TRAIL kill, Platelet DG rel)
O=C(Nc1ccc(Cl)c(C(F)(F)F)c1)c1ccncc1	none (no result: PPC-1+TRAIL kill)
Cn1ccc2c(N3CCCCCC3)cc3c(c21)C1CCC3C1 (stereo not drawn)	none (no result: HSP90 refold inh, PPC-1+TRAIL kill, Platelet DG rel)
Cc1cccnc1NC(=O)Cn1nc([N+](=O)[O-])cc1C	none
O=C(Nc1ccccn1)c1sc2cccc(F)c2c1Cl	C8 TRAIL sens 81, TWEAK-Fn14 inh 63, PPC-1+TRAIL kill 81 (no result: Platelet DG rel) | PPC-1 tox 83
COc1ccc(NC(=O)CN2CCN(CC(=O)Nc3cc(OC)cc(OC)c3)CC2)cc1	none (no result: HSP90 refold inh, Platelet DG rel) | PPC-1 tox inactive
O=C(NCC1CC1)c1ccc2c3n(nc2c1)-c1ccccc1CO3	C8 TRAIL sens 83, PPC-1+TRAIL kill 80 (no result: HSP90 refold inh) | PPC-1 tox 76
CC(=O)N1CCN(c2ccccc2NC(=O)COc2ccc(Cl)cc2Cl)CC1	none | PPC-1 tox inactive
Cc1cc(-n2[nH]c(C)c(C)c2=O)nc(-c2ccccc2O)n1	none (no result: TROY NFkB inh) | PPC-1 tox inactive
COc1ccc(C(=O)Nc2ccc(Cc3ccncc3)cc2)cc1Br	none | PPC-1 tox inactive
COc1ccc(C(C)C)cc1S(=O)(=O)N1CCC(C(=O)NCC2CCCO2)CC1 (stereo not drawn)	none (no result: PPC-1+TRAIL kill)
O=C(NCCc1ccccc1)C(=O)NCC1OCCN1S(=O)(=O)c1ccc(Br)cc1 (stereo not drawn)	none (no result: PPC-1+TRAIL kill)
O=C(Nc1nc(-c2ccccn2)cs1)C12CC3CC(CC(O)(C3)C1)C2	C8 TRAIL sens 60 | PPC-1 tox inactive
CC(c1ccco1)N(C(=O)COc1ccc(Cl)cc1Cl)c1ccccn1 (stereo not drawn)	C8 TRAIL sens 57, HSP90 refold inh 42, TWEAK-Fn14 inh 84, TROY NFkB inh 62 | PPC-1 tox inactive
O=C(N/N=C/c1ccccn1)c1ccco1	none
C(=N\Nc1nc2ccccc2[nH]1)/c1cccc2cccnc12	PPC-1+TRAIL kill 53 | PPC-1 tox 52
COc1ccc(C(=O)NN(C)c2nc(-c3ccccc3)nnc2C(F)(F)F)cc1	none
COc1ccc(N=CC2=C(O)c3ccccc3C2=O)c(OC)c1	C8 TRAIL sens 92, HSP90 refold inh 33, TWEAK-Fn14 inh 102, PPC-1+TRAIL kill 82, Platelet DG rel 51, TROY NFkB inh 83 | PPC-1 tox 85
Cc1c(/C=N\NC(=O)C2COc3ccccc3O2)c2ccccc2n1C (stereo not drawn)	none
Cc1ccc(-c2nc3cc(N)ccc3o2)cc1	C8 TRAIL sens 70, TWEAK-Fn14 inh 70, PPC-1+TRAIL kill 63 | PPC-1 tox 61
O=C(N/N=C/c1cccc2cccnc12)c1ccccc1O	none | PPC-1 tox inactive
COc1ccc(CSc2nc3ccccc3[nH]2)cc1	C8 TRAIL sens 69, PPC-1+TRAIL kill 58 (no result: Platelet DG rel) | PPC-1 tox 55
CCNC(=O)N1CCNC(=O)C1CC(=O)OC (stereo not drawn)	none | PPC-1 tox inactive
Oc1c(Cl)cc(Cl)cc1Sc1cc(Cl)cc(Cl)c1O	none (no result: C8 TRAIL sens, TWEAK-Fn14 inh, TROY NFkB inh)
Clc1cccc(-c2cc3nc4c(c(N5CCOCC5)n3n2)CCCC4)c1	none | PPC-1 tox inactive
Cc1ccccc1/C=C/C(=O)c1ccc([N+](=O)[O-])o1	none (no result: C8 TRAIL sens, HSP90 refold inh, TWEAK-Fn14 inh, PPC-1+TRAIL kill, TROY NFkB inh)
O=C(CSc1nnc(-c2csc3c2CCCC3)o1)Nc1ccccc1	C8 TRAIL sens 77, PPC-1+TRAIL kill 58 | PPC-1 tox 56
CC(=O)Nc1nc(COc2ccccc2)cs1	none | PPC-1 tox inactive
CC1CC2(C)C(=CC1=O)CCC1C2C(O)CC2(C)C1CCC2(O)C(=O)CO (stereo not drawn)	none (no result: HSP90 refold inh, PPC-1+TRAIL kill, Platelet DG rel)
O=C1CCC(=O)N1c1ccc(CSc2nc3ccccc3[nH]2)cc1	none
CCOC(=O)Cc1csc(NC(=O)/C=C/c2ccc(OC)cc2)n1	C8 TRAIL sens 72, PPC-1+TRAIL kill 56 | PPC-1 tox 56
O=[N+]([O-])c1ccccc1S(=O)c1ccccc1[N+](=O)[O-]	none (no result: HSP90 refold inh, PPC-1+TRAIL kill, Platelet DG rel)
Cc1cccc(N2C(=S)NC3c4ccccc4OC2(C)C3C(=O)N(C)C)c1 (stereo not drawn)	none | PPC-1 tox inactive
CCC1CCc2c(sc(NC(=O)CSc3nc(-c4ccco4)cc(C(F)(F)F)n3)c2C#N)C1 (stereo not drawn)	none | PPC-1 tox inactive
CCOc1ccc(-c2nc(C)c(C(C)=O)n2O)cc1	none | PPC-1 tox inactive
CC(C)CC(=O)Nc1ncc([N+](=O)[O-])s1	none
C[C@@H]1CN([C@H](C)CO)C(=O)CCCn2nncc2CO[C@H]1CN(C)S(=O)(=O)c1ccc2ccccc2c1	none (no result: HSP90 refold inh, PPC-1+TRAIL kill, Platelet DG rel)
COc1ccc(C2N(C(=O)c3ccccc3)CCN2C(=O)c2ccccc2)cc1	none | PPC-1 tox inactive
N#Cc1cc2c(nc1SCc1nc3ccccc3[nH]1)CCC2	none (no result: C8 TRAIL sens, TWEAK-Fn14 inh, TROY NFkB inh) | PPC-1 tox inactive
Fc1ccccc1/C=N/Nc1nc(-c2ccccn2)nc2ccccc12	PPC-1+TRAIL kill 61 (no result: C8 TRAIL sens, TWEAK-Fn14 inh, TROY NFkB inh) | PPC-1 tox inactive
CC(=O)Nc1ccc(S(=O)(=O)NC2(C(F)(F)F)C(=O)Nc3c2c(=O)n(C)c(=O)n3C)cc1 (stereo not drawn)	none | PPC-1 tox inactive
CC(Oc1ccccc1)C(=O)N1CCN(c2ccc(N3CCOCC3)nn2)CC1 (stereo not drawn)	none (no result: HSP90 refold inh, PPC-1+TRAIL kill)
CC(=O)Nc1cccc(-c2ccnc3c2CC(C(=O)NCCN(C)C)O3)c1 (stereo not drawn)	none (no result: HSP90 refold inh, PPC-1+TRAIL kill, Platelet DG rel)
CC(C)OC(=O)c1cc(C(=O)c2cc(Br)ccc2O)coc1=N	none
O=C(N/N=C/c1ccc2ncccc2c1)c1ccco1	C8 TRAIL sens 80, HSP90 refold inh 31, TWEAK-Fn14 inh 70, PPC-1+TRAIL kill 68, TROY NFkB inh 51 | PPC-1 tox 70
COc1cccc(-c2csc(NC3OC(=O)c4c3ccc(OC)c4OC)n2)c1 (stereo not drawn)	none
CN1CCN(c2ccc(-c3ccc4ccccc4n3)cc2)CC1	C8 TRAIL sens 90, HSP90 refold inh 89, TWEAK-Fn14 inh 103, PPC-1+TRAIL kill 82, Platelet DG rel 79, TROY NFkB inh 92 | PPC-1 tox 77
CC(=O)N=c1sc2nc3ccccc3nc2n1N(C(C)=O)C(C)=O	none | PPC-1 tox inactive
O=C(c1ccccc1)N1CCN(Cc2ccccc2)CC1	none
CN(C)C(=O)C1C2NC(=S)N(c3ccccc3)C1(C)Oc1ccccc12 (stereo not drawn)	none
Cc1cc2nc(-c3ccc(SCC(=O)N4CCOCC4)nc3)[nH]c2cc1C	C8 TRAIL sens 68, PPC-1+TRAIL kill 58 | PPC-1 tox 58
CCC(NC(=O)c1ccccc1NC(=O)c1ccc(C)cc1)C(=O)O (stereo not drawn)	none | PPC-1 tox inactive
